Twelve compounds from PubChem BioAssay (EPA / NIEHS) can be followed below.

The target of experiment [1] is Peroxisome proliferator-activated receptor gamma (Homo sapiens) (UniProt P37231). As to the kind of experiment: NVS_NR_hPPARg: NovaScreen (NVS) Nuclear Receptor Binding Assay for human Peroxisome Proliferator-activated Receptor gamma (PPARg) (AID 2283370). Put shortly: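 FP read-out, 2 h post-dose, cell-free extracted receptor protein. Signal loss vs DMSO negative control = binding activity. Single-conc duplicate HTS at 25 uM; concentration-response follow-up for actives.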

In experiment [2] the test system is guinea pig Dopamine Transporter (DAT), gene 100714898. The experiment in a line: NVS_TR_gDAT: NovaScreen (NVS) Transporter Assay for guinea pig Dopamine Transporter (DAT) (AID 2283369).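 Note: active compounds lower bound radioligand signal relative to DMSO.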 Put shortly: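 Cell-free striatal membrane prep (guinea pig), 2 h exposure, filtration + scintillation readout of radioligand binding. Single-point 25 uM duplicate; actives rerun singleton, top conc 50 uM.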

In experiment [3] the target is human Serotonin Transporter (SERT), SLC6A4 (gene 6532) (UniProt P31645). As to the kind of experiment: NVS_TR_hSERT: NovaScreen (NVS) Transporter Assay for human Serotonin Transporter (SERT) (AID 2283372). An outline of the steps:
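Radioligand binding to native SERT in human platelet membranes, read by filter-based scintillation counting 1 h after dosing. Primary screen in duplicate at 25 uM; actives followed up in concentration series; loss of signal versus DMSO baseline.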

Experiment [4] deals with human Dopamine Transporter (DAT), SLC6A3 (gene 6531) (UniProt Q01959). As to the kind of experiment: NVS_TR_hDAT: NovaScreen (NVS) Transporter Assay for human Dopamine Transporter (DAT) (AID 2283374).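 Note: activity means loss of bound radioligand signal relative to DMSO.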 An outline of the steps:
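Cell-free radioligand binding to extracted human DAT protein, read 1 h after dosing by filter-based scintillation counting. Loss of specific binding scored against DMSO baseline; primary screen in duplicate at 25 uM, actives then run in concentration series.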

In experiment [5] the target is human Adenosine Transporter (Adot), SLC29A1 (gene 2030) (UniProt Q99808). The experiment in a line: NVS_TR_hAdoT: NovaScreen (NVS) Transporter Assay for human Adenosine Transporter (Adot) (AID 2283368). Put shortly: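 U937-derived membranes, cell-free radioligand binding, filter scintillation 1 h after dosing. 25 uM duplicate screen; hits (e.g. 30% inhibition) run in concentration-response up to 50 uM; loss of signal versus DMSO.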

Experiment [6] deals with guinea pig Sigma Receptor, Non-selective Binding, SIGMAR1 (gene 100135589) (UniProt Q60492). As to the kind of experiment: NVS_OR_gSIGMA_NonSelective: NovaScreen (NVS) Nuclear Receptor Binding Assay for guinea pig Sigma Receptor, Non-selective Binding (AID 2283367). Here is the method: NVS_OR_gSIGMA_NonSelective is a biochemical, single-readout assay that uses extracted gene-proteins from Guinea pig brain membranes in a tissue-based cell-free assay. Measurements were taken 1 hour after chemical dosing in a 48-well plate.NVS_OR_gSIGMA_NonSelective is one of one assay component(s) measured or calculated from the NVS_OR_gSIGMA_NonSelective assay. It is designed to make measurements of radioligand binding, a form of binding reporter, as detected with scintillation counting signals by Filter-based radiodetection technology.Data from the assay component NVS_OR_gSIGMA_NonSelective was analyzed into 1 assay endpoint. This assay endpoint, NVS_OR_gSIGMA_NonSelective, was analyzed in the positive analysis fitting direction relative to DMSO as the negative control and baseline of activity. Using a type of binding reporter, loss-of-signal activity can be used to understand changes in the binding as they relate to the gene Sigmar1. Furthermore, this assay endpoint can be referred to as a primary readout, because the performed assay has only produced 1 assay endpoint. To generalize the intended target to other relatable targets, this assay endpoint is annotated to the misc protein intended target family, where the subfamily is chaperone.
(§1) Binding assays used specific radioligands (tritiated, iodinated) with non-radioactive competitive displacement ligands in agonist or antagonist protocols (as indicated) and various reference compounds and inhibitors to titrate specific binding to receptors and transporters. Most enzyme assays (CYPs, kinases, phosphatases, proteases, HDACs) used recombinant protein and specific substrates (fluorescence mostly, some colorimetric and radioactive) and inhibitors, followed by a biochemical separation of substrate and product. All assays for the biochemical HTS were initially run in duplicate at a single concentration (10 uM for CYP450 assays and 25 uM for all others). […] Each assay was run with positive and negative controls, and concurrent controls on every plate. The follow-up (secondary) screen tested active chemical-pairs in concentration series, as well as a few additional assays not tested in the primary screen, some selected negative inactives, and several cases re-run in the concentration series for confirmatory purposes.

Experiment [7] has as its system rat Norepinephrine Transporter (NET), gene 83511. The experiment in a line: NVS_TR_rNET: NovaScreen (NVS) Transporter Assay for rat Norepinephrine Transporter (NET) (AID 2283373). An outline of the steps:
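Rat forebrain membranes; radioligand binding measured by filter-based scintillation counting 1 hour after dosing. Loss of specific binding versus DMSO baseline scored; primary screen in duplicate at 25 uM, actives followed up in concentration series.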

Experiment [8] concerns the target Glucocorticoid receptor (Homo sapiens) (UniProt P04150). As to the kind of experiment: NVS_NR_hGR: NovaScreen (NVS) Nuclear Receptor Binding Assay for human Glucocorticoid Receptor (GR) (AID 2283363). How it is done: NVS_NR_hGR is a biochemical, single-readout assay that uses extracted gene-proteins in a cell-free assay. Measurements were taken 16 hours after chemical dosing in a 96-well plate.NVS_NR_hGR is one of one assay component(s) measured or calculated from the NVS_NR_hGR assay. It is designed to make measurements of radioligand binding, a form of binding reporter, as detected with scintillation counting signals by Filter-based radiodetection technology.Data from the assay component NVS_NR_hGR was analyzed into 1 assay endpoint. This assay endpoint, NVS_NR_hGR, was analyzed in the positive analysis fitting direction relative to DMSO as the negative control and baseline of activity. Using a type of binding reporter, loss-of-signal activity can be used to understand changes in the binding as they relate to the gene NR3C1. Furthermore, this assay endpoint can be referred to as a primary readout, because the performed assay has only produced 1 assay endpoint. To generalize the intended target to other relatable targets, this assay endpoint is annotated to the nuclear receptor intended target family, where the subfamily is steroidal.
as §1

The target in experiment [9] is Nuclear receptor subfamily 1 group I member 2 (Homo sapiens) (UniProt O75469). As to the kind of experiment: NVS_NR_hPXR: NovaScreen (NVS) Nuclear Receptor Binding Assay for human Pregnane X Receptor (PXR) (AID 2283365).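 Note: a drop in FRET signal versus DMSO baseline means the compound binds.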 Put shortly:
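TR-FRET signal read at 2 h in a cell-free human PXR binding format. DMSO served as negative control and baseline; activity scored as signal loss. Single-concentration duplicate screen (25 uM), then concentration-response follow-up.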

Each structure is given as a SMILES string. Records with an inconclusive call do not appear. Some structures have more than one record in an assay (separate samples or runs), and their calls can disagree. Active and inactive are the calls of the source. Rule for the calls: active = hit-call score of the fitted dose curve at least 0.9, where 1 is the maximum; inconclusive = response in the unintended direction; inactive = score below 0.9.

Sequence of guinea pig Sigma Receptor, Non-selective Binding, SIGMAR1 (gene 100135589) (Q60492 whole entry, looked up): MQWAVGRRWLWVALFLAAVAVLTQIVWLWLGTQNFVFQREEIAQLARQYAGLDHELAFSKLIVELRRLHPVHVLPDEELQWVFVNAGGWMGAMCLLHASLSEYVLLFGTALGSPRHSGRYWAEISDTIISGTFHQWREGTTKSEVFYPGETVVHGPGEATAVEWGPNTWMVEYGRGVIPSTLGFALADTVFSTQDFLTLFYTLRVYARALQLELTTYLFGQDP
Sequence of Nuclear receptor subfamily 1 group I member 2 (Homo sapiens) (O75469 whole entry, looked up): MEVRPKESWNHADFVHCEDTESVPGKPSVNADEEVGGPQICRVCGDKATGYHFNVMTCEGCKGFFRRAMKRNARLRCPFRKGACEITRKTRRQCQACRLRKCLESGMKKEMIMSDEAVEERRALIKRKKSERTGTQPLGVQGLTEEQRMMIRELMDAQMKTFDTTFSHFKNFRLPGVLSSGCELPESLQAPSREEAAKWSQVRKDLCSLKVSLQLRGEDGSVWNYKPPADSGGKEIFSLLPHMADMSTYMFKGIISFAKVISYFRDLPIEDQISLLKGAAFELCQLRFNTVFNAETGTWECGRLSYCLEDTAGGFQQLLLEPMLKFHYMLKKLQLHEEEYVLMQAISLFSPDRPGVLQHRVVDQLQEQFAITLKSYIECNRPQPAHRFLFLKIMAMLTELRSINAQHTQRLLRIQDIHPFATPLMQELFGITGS
Sequence of Peroxisome proliferator-activated receptor gamma (Homo sapiens) (P37231 whole entry, looked up): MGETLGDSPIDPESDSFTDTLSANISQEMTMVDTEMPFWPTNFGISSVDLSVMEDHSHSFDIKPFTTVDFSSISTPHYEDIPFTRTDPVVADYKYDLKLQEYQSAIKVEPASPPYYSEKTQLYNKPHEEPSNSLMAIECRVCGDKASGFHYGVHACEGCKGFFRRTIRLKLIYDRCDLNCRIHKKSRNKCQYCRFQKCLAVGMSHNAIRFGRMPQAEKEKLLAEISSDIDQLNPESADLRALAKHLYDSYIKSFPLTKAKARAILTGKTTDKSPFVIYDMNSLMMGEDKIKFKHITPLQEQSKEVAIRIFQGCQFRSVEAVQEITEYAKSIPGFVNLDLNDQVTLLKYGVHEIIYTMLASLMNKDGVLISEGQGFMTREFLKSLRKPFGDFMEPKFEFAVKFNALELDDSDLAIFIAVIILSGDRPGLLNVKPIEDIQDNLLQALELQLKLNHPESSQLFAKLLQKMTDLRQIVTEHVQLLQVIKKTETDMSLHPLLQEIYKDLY
Sequence of human Serotonin Transporter (SERT), SLC6A4 (gene 6532) (P31645 whole entry, looked up): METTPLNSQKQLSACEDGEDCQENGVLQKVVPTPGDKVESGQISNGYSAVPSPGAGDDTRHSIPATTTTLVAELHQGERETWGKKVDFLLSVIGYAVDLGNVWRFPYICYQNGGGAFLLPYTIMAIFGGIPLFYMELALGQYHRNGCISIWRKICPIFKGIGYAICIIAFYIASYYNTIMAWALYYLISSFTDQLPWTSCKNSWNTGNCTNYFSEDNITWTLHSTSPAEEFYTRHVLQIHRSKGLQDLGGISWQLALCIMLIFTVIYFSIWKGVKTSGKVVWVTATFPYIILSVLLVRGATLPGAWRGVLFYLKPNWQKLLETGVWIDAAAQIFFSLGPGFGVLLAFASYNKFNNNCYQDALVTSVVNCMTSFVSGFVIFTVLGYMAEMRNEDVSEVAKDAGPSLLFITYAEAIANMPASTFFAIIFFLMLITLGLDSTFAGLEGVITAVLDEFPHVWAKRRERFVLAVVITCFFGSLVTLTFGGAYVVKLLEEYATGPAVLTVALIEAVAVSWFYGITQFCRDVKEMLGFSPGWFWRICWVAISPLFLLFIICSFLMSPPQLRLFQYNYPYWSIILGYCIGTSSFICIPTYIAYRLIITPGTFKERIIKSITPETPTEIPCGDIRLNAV
Sequence of human Dopamine Transporter (DAT), SLC6A3 (gene 6531) (Q01959 whole entry, looked up): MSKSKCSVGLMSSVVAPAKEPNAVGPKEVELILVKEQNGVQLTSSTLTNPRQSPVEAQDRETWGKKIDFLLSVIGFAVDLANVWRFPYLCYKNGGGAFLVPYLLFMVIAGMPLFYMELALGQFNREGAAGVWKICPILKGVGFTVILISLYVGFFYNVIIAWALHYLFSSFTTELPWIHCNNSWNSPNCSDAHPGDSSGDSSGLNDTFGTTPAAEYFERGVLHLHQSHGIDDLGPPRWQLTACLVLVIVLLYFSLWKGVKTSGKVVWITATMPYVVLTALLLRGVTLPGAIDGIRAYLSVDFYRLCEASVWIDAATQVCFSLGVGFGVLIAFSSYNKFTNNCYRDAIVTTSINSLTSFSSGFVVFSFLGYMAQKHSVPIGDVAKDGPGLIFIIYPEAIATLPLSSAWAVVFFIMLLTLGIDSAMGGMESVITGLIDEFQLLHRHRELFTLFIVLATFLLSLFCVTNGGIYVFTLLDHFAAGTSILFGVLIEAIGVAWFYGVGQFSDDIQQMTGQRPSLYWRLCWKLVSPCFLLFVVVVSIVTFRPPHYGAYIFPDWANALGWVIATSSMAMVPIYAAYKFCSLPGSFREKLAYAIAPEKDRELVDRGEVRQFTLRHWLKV
Sequence of Glucocorticoid receptor (Homo sapiens) (P04150 whole entry, looked up): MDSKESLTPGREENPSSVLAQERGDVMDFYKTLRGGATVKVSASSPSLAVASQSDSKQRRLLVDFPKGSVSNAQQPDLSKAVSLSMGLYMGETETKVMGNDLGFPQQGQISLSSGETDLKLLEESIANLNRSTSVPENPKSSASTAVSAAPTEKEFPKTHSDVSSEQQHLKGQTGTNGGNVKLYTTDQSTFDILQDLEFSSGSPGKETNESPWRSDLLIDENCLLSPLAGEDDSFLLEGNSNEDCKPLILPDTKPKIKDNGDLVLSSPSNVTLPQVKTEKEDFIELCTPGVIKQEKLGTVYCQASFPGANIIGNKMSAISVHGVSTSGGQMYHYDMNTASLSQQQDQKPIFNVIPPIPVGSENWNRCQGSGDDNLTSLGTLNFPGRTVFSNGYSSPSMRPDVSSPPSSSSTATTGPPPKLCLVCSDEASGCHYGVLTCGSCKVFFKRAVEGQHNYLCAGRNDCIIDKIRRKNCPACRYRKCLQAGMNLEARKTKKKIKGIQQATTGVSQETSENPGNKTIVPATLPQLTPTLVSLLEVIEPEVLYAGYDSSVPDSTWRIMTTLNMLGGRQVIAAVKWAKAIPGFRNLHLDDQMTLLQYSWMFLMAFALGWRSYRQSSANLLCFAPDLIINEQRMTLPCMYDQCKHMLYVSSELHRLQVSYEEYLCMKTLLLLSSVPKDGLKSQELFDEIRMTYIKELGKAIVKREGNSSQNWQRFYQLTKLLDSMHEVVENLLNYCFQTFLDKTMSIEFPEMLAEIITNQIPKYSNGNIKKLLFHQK
Sequence of human Adenosine Transporter (Adot), SLC29A1 (gene 2030) (Q99808 whole entry, looked up): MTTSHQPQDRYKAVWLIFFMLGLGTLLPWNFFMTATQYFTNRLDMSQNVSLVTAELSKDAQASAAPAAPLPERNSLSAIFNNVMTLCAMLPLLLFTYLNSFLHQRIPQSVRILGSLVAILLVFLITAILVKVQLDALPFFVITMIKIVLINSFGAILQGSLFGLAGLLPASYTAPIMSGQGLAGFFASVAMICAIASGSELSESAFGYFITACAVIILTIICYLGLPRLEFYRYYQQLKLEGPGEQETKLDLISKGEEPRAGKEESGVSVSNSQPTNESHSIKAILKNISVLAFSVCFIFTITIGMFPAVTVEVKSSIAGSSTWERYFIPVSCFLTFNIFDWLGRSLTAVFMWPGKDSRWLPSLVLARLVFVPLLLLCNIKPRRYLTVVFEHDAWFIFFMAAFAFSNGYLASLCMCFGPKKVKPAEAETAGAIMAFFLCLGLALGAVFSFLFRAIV

With `Nc1ccc(Cl)cc1N`, the compound was called inactive in experiment [1].
In general, AC50 refers to the concentration giving half of the maximal activity seen. With `Cc1cccc(N)c1N`, in [1], the AC50 is 0.00229 µM (active).
For `O=C(Oc1ccc(Br)cc1)N1CCN2CCC1CC2`, the results for the concentration at half-maximal activity (AC50) in experiment [2], in experiment [3] and in experiment [4] were 7.13 µM (active), 1.91 µM (active) and 8.54 µM (active), respectively. The result in experiment [1] was inactive.
As to `C[C@]12C=CC3=C4CCC(=O)C=C4CC[C@H]3[C@@H]1CC[C@@H]2O`, the AC50 was 35.2 µM (active) in [5] and 41.5 µM (active) in experiment [1]. Moreover, the outcome in experiment [1] and in experiment [3] was inactive.
In the case of `O=C(N[C@H](c1ccccc1)[C@@H]1CN2CCC1CC2)c1c(Cl)ccc(C(F)(F)F)c1Cl`, the AC50 in experiment [6] is 22.3 µM (active); in [2], 29.9 µM (active); in experiment [3], 1.52 µM (active); in experiment [7], 26.4 µM (active); in [4] it was 23.1 µM (active).
Consider `CN(C)[C@@H]1C(=O)C(C(N)=O)=C(O)[C@@]2(O)C(=O)C3=C(O)c4c(O)cccc4[C@@](C)(O)[C@H]3C[C@@H]12`, for which the AC50 in [8] is 15.9 µM (active).
In the case of `CN(C)c1ccc(C(=O)c2ccc(N(C)C)cc2)cc1`, in [9], the compound was called inactive. In [1], the AC50 was 25 µM (active).
`CCOC(=O)[C@]1(c2ccccc2)Oc2ccccc2[C@@H]1N`: the concentration at half-maximal activity (AC50) is 25 µM (active) in experiment [8]; 0.0612 µM (active) in experiment [6]; 5.45 µM (active) in [2]; 2.56 µM (active) in [3]; 5.35 µM (active) in experiment [7]; 2.98 µM (active) in experiment [4]. For the same compound, in [1], the call was inactive.
Regarding `O=[N+]([O-])C(Br)(CO)CO`, the AC50 in [5] is 25 µM (active). Also, the outcome in [1] was inactive.
With `Nc1ccc(Oc2ccc(N)cc2)cc1`, the AC50 in [2] was 2.99 µM (active); in [4], 3.25 µM (active). Moreover, the outcome in experiment [1] was inactive.
For `CCCCC(CC)COC(=O)c1ccc(C(=O)OCC(CC)CCCC)c(C(=O)OCC(CC)CCCC)c1` (stereo not drawn), the result in experiment [9] was inactive.
Regarding `CCCCCCCCCCCCCN1CC(C)OC(C)C1` (stereo not drawn), in experiment [9], the outcome was inactive. In addition, the AC50 in experiment [6] is 0.0622 µM (active).
